Bioassay records: PubChem, National Center for Advancing Translational Sciences (NCATS)
Compounds with a hit are over-represented: about 7.9% of the library has one in this group of screens.
MARV entry inh: inhibitors of Marburg virus binding or cell entry | Marburg virus pseudotyped entry inhibition, cell reporter | Potency, µM (highest dose often 37.8 µM), inactives show at the highest dose activity change, negative = inhibition, hits mostly inhibitors | actives 1.8% (n = 300,000) | AID 540276; calls by dose curve; tested in HEK293 cells; also: potency is read from the fitted curve at half-maximal effect
FMDV inh: blocks foot and mouth disease virus; FMDV antiviral cell-based qHTS; Potency, µM (series often up to 57.9 µM), for inactives: at the top dose activity change, negative = inhibition, usual class: inhibitors; actives 1.2% (n = 410,000); AID 1159524; calls by dose curve; tested in HEK293T cells; also: read-out not given here; potency is read from the fitted curve at half-maximal effect; nearly all actives have a fitted effect of over 45% in size
HCV inhibitor: HCV inhibition; Huh7.5.1 HCVcc-Cre infection, luciferase reporter, 44 h; Potency, µM (titrated, usually from 41.8 µM), inactives show at the top dose activity change, negative = inhibition, usual class: inhibitors; actives 3.4% (n = 340,000); active = well fitted inhibition curve with a large enough effect; inconclusive = small, poorly fitted or top-dose-only effect, or another doubt; inactive = no such curve, though single readings can be large or run the other way; also: potency is read from the fitted curve at half-maximal effect
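Infectious HCVcc-Cre (~0.5 moi) was added to cells just after compound, with cells seeded 4 h earlier at 1,000 per well. Luciferase activity after 44 h culture reported infection; substrate was incubated 15 min at room temperature before reading.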
HCMV antiviral: human cytomegalovirus inhibition | actives 4.5% (n = 410,000) | activity change, negative = inhibition, % at 57.5 µM | HFF cells, HCMV-luciferase reporter, 72 h; active compounds read low | AID 1259415; in the data active = activity change below about -60%; inconclusive = no clear call, values can overlap the other calls; inactive = above about -39%
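Screen run at 2 compound doses on HFFs infected with reporter HCMV, MOI 1 PFU/cell. Luciferase activity from cell lysates at 72 h post infection gave inhibition relative to buffer-only and Salinomycin wells.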
Lassa entry inh: inhibitors of Lassa virus binding or cell entry. Lassa virus pseudotype entry inhibition, cell reporter. AID 540256. Potency, µM (highest dose often 37.9 µM), for the others: top-dose activity change, negative = inhibition, hits mostly inhibitors. actives 1.2% (n = 300,000); calls by dose curve; tested in HEK293 cells; also: potency is read from the fitted curve at half-maximal effect; nearly all actives have a fitted effect of over 50% in size
* = called active by the depositor; ? = inconclusive; . = no result given; ! = repeats disagree; [ ] = dose if it differs, or a comment. % is scaled to controls: 0 for no effect and ±100 for the full control effect.

SMILES	MARV entry inh	FMDV inh	HCV inhibitor	HCMV antiviral	Lassa entry inh
CC(=O)N(O)c1ccc(C=Cc2ccccc2)cc1	.	44%	.	-99*	.
CSc1cccc(NC(=O)C2CCCN(S(=O)(=O)c3ccc4c(c3)CCCN4C(C)=O)C2)c1 (stereo not drawn)	.	-8%	.	?	-10%[46.1 µM]
Cc1nc2cccnc2n1C1CCN(C(=O)Nc2ccccc2C(F)(F)F)CC1	.	-27%	.	0	-5%[46.1 µM]
O=C(O)c1cccc(N2C(=O)/C(=C/c3ccc([N+](=O)[O-])cc3)C=C2c2ccccc2)c1	.	13µM*	5%	7	.
O=C(NCCN1CCCCC1)c1ccc(Cn2c(SCc3ccccc3)nc3cccnc32)cc1	?	16%	.	-12	.
CCOC(=O)c1ccc(N2C(=O)c3n[nH]c(C)c3C2c2ccccc2)cc1 (stereo not drawn)	?	-7%	6%	-13	-20%
CN(C)CCNC(=O)C1CCN(Cc2cc3ccccc3n2Cc2ccccc2)CC1	.	.	.	-101*	?
Cn1c(=O)c2c(SCC(=O)N3CCCc4ccccc43)nc(CC(C)(C)C)nc2n(C)c1=O	.	22µM*	?	.	.
C=CCn1c(O)c(C(CC)=Nc2ccc(N(CC)CC)cc2)c(=O)[nH]c1=O	-1%	-20%	?	18	3.3µM*
COc1cc(Br)ccc1C1C(C(=O)Nc2ccc(C)cc2C)=C(C)Nc2nnnn21 (stereo not drawn)	-18%[46.1 µM]	-12%	.	?	?
CC(=O)Nc1ccc(OCC(O)Cn2c(C)nc3ccccc32)cc1 (stereo not drawn)	-26%[46.1 µM]	-24%	-13%	-6	-8%
CCC(=O)Nc1sc2c(c1C(N)=O)CCC2	3%	5%	-27%	-22	-6%
CCN(CC)S(=O)(=O)c1ccc(N/N=C/c2ccc(O)cc2)nc1	?	13%	8%	?	3%[46.1 µM]
Nc1nonc1C(=O)NCCNCc1ccccc1F	-11%[46.1 µM]	8%	.	2	0%[46.1 µM]
COc1ccc(NC(=O)CCc2c(C)nn(-c3ccc(N4CCCCC4)nn3)c2C)cc1Cl	.	-2%	.	152	-3%[46.1 µM]
CC(=O)OCC(=O)Nc1ccc([N+](=O)[O-])cc1Cl	?	-8%	13%	-13	27%[46.1 µM]
O=C(NCCNC1CCC(c2ccccc2)CC1)c1cccs1 (stereo not drawn)	?	-13%	?	-99*	-10%
CCN(CC)S(=O)(=O)c1ccc2c(c1)N(CC(=O)Nc1ccc(Cl)cc1)C(=O)C1CCCN21 (stereo not drawn)	.	-12%	.	-4	1%[46.1 µM]
Cc1ccc2c(C)nc(Nc3nc(CSc4nnc(C)s4)cc(=O)[nH]3)nc2c1	-4%	-8%	?	-99*	-2%
Cc1ccc2c(c1)c1c(c(=O)n(-c3ccccc3)c(=O)n1CC(=O)c1ccc(F)cc1)n2C	.	-5%	.	13	1%[46.1 µM]
COCC=CC1=CC2=CC(=O)C(C)(OC(=O)c3cnc4ccccc4n3)C(=O)C2=CN1CC1CC1 (stereo not drawn)	58%[14.2 µM]	.	.	.	.
CCc1cccc(C)c1NC(=O)Cn1ncc2c3ccccc3n(Cc3ccccc3)c2c1=O	?	-1%	.	-4	20%[46.1 µM]
COc1cccc(C(=O)Nn2c(-c3cccs3)nc3ccccc3c2=O)c1OC	-4%	-27%	1%	-6	-3%
COc1ccc(OC)c(Nc2nc(N(C)c3ccccc3)nc(N)c2[N+](=O)[O-])c1	.	-28%	5µM*	38	.
CC1CCc2c(sc3nc(C4CC4)nc(N4CCN(C(=O)c5ccco5)CC4)c23)C1 (stereo not drawn)	?	25µM*	4.5µM*	-86*	?
SMILES	MARV entry inh	FMDV inh	HCV inhibitor	HCMV antiviral	Lassa entry inh
CN(C)CCN1C(=O)c2cccc3cc([N+](=O)[O-])cc(c23)C1=O	0.32µM*	-22%	?	-98*	0.45µM*
CC(NC(=O)c1ccc(F)cc1)c1nc2ccccc2[nH]1 (stereo not drawn)	5%[46.1 µM]	6%	.	-3	9%[46.1 µM]
CCOc1cc(/C=C2/C(=O)ON=C2C)ccc1OCc1ccc(F)cc1	?	22%	?	-97*	-17%
Cc1cc(C)cc(N(C(=O)CCC(=O)Nc2cc(C)on2)C(C(=O)NC2CCCC2)c2ccco2)c1 (stereo not drawn)	11µM*	-23%	?	-37	?
Cc1cc(Nc2sc(C(=O)c3ccc(F)cc3)c(N)c2C(=O)Nc2ccc(F)cc2)ccc1Cl	.	10µM*	.	-108*	?
CN1C(=O)C(O)(CC(=O)/C=C/c2ccco2)c2cc(Br)ccc21 (stereo not drawn)	?	-4%	11µM*	44	?
